Compounds with a hit are over-represented: about 8.3% of the library has one in this group of screens.
HCMV inh = human cytomegalovirus inhibition | HFF cells, HCMV-luciferase reporter, 72 h; active compounds read low | activity change, negative = inhibition, % at 57.5 µM | 4.5% of 410,000 active; in the data active = activity change below about -60%; inconclusive = no clear call, values can overlap the other calls; inactive = above about -39%
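Two compound doses tested in HFFs infected with HCMV-luciferase, MOI 1 PFU/cell, 72 h at 37C. Lysate luminescence read with OneGlo; data normalized against buffer-only and 10uM Salinomycin inhibitor controls.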
MARV entry inh = Marburg virus entry inhibition. AID 540276. Potency, µM (titrated, usually from 37.8 µM), actives largely listed as inhibitors. 1.8% of 300,000 active. Marburg virus pseudotyped entry inhibition, cell reporter; calls by dose curve; tested in HEK293 cells
HCV inhibitor = blocks hepatitis C virus; 3.4% of 340,000 active; Huh7.5.1 HCVcc-Cre infection, luciferase reporter, 44 h; Potency, µM (titrated, usually from 41.8 µM), most hits filed as inhibitors
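Luciferase read-out (15 sec integration) after a 15 min room-temperature substrate step quantifies HCVcc-Cre infection. Cells, 1,000 per well, had compound added 4 h post-plating, then virus at ~0.5 moi, and were cultured 44 h.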
FMDV inh = foot and mouth disease virus antiviral activity | FMDV antiviral cell-based qHTS | Potency, µM (top dose mostly 57.9 µM), most hits filed as inhibitors | 1.2% of 410,000 active; calls by dose curve; tested in HEK293T cells; note: read-out not given here; nearly all actives have a fitted effect of over 45% in size
Giardia FBPA inh = blocks Giardia fructose-bisphosphate aldolase activity | purified Giardia FBPA | Potency, µM (top dose mostly 59.6 µM), most hits filed as inhibitors | 0.71% of 290,000 active | AID 2451; note: nearly all actives have a fitted effect of over 55% in size
Target sequence (A8B2U2 whole entry, looked up): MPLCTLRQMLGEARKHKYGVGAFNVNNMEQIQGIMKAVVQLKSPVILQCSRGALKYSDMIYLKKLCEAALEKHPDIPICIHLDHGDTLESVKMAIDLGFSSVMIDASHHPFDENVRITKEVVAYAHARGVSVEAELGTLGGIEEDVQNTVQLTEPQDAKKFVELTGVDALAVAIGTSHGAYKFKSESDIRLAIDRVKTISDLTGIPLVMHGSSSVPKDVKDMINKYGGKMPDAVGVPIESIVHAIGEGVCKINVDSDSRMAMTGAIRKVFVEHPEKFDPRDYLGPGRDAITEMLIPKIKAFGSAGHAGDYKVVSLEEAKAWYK
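40 nM FBPA preincubated 10 min at RT with compound (up to 57.5 uM final), then substrate plus GAPDH/TPI/NAD/arsenate coupling and diaphorase/resazurin added. Fluorescence read after 20 min at RT, 525/598 nm.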
LASV entry inh = Lassa virus entry inhibition; 1.2% of 300,000 active; Lassa virus pseudotype entry inhibition, cell reporter; Potency, µM (series often up to 37.9 µM), actives largely listed as inhibitors; AID 540256; calls by dose curve; tested in HEK293 cells; note: nearly all actives have a fitted effect of over 50% in size
Large screens that a line does not name were inactive; ! = a repeat was not active. Unless noted, calls come from the whole dose curve; as a rule, active = well fitted curve in the direction sought with a large enough effect; inconclusive = small, poorly fitted or top-dose-only effect, or another doubt; inactive = no such curve, though single readings can be large; an effect the other way counts as inactive or inconclusive.

CCOC(=O)c1cc2c(=O)n3ccccc3nc2n(CC2CCCO2)c1=NC(=O)c1ccc(F)cc1 (centres undefined)	none (no result: HCV inhibitor, Giardia FBPA inh)
CC(=O)c1ccc(NC(=O)COc2ccccc2-c2nc(-c3ccc(C)cc3)no2)cc1	MARV entry inh inconclusive, LASV entry inh inconclusive (no result: HCV inhibitor, Giardia FBPA inh)
COc1ccc(Br)cc1CC1C(=O)Nc2ccccc21 (centres undefined)	HCMV inh -74.0, MARV entry inh inconclusive, FMDV inh inconclusive (no result: HCV inhibitor, Giardia FBPA inh)
C[C@H](CO)N1C[C@H](C)[C@@H](CN(C)C)Oc2c(NS(=O)(=O)c3ccc(F)cc3)cccc2C1=O	HCMV inh -73.0 (no result: MARV entry inh, Giardia FBPA inh, LASV entry inh)
C[n+]1c(/C=C/c2ccc(O)cc2)ccc2ccccc21	MARV entry inh inconclusive, HCV inhibitor inconclusive
CCC(C)NC(=O)c1ccc2c(c1)N=C(C)c1cc(C)ccc1S2 (centres undefined)	HCMV inh -72, MARV entry inh inconclusive (no result: HCV inhibitor, Giardia FBPA inh)
C=CC[n+]1c(-c2ccc(C)cc2)csc1Nc1c(C)n(C)n(-c2ccccc2)c1=O	HCMV inh inconclusive, MARV entry inh inconclusive, LASV entry inh inconclusive
CCCCOC(=O)c1cccc(NC(=O)c2cc3ccccc3o2)c1	none (no result: MARV entry inh, HCV inhibitor, Giardia FBPA inh)
C=CC1=C2C=C(C3CC3)N(Cc3ccco3)C=C2C(=O)C(C)(OC(=O)c2ccco2)C1=O (centres undefined)	none (no result: HCMV inh, MARV entry inh, HCV inhibitor, FMDV inh, LASV entry inh)
O=C(COC(=O)c1ccc(O)cc1O)NC12CC3CC(CC(C3)C1)C2	HCV inhibitor 12.6µM (no result: MARV entry inh, Giardia FBPA inh, LASV entry inh)
COc1ccc(NC(=O)C2Cc3c(-c4ccc5c(c4)OCO5)ccnc3O2)cc1OC (centres undefined)	HCMV inh -89.6, FMDV inh 11.2µM (no result: MARV entry inh, HCV inhibitor, Giardia FBPA inh, LASV entry inh)
CSc1cccc(NC(=S)N2CCC(N(C)C(C)C)CC2)c1	none
CCOC(=O)C1(Cc2ccccc2)CCN(Cc2cn(CC(=O)OC)c3ccccc23)CC1	HCMV inh inconclusive
CCC(=O)c1c(NCCc2ccccc2)cc(C)oc1=O	HCMV inh -98, HCV inhibitor inconclusive
COCCN(CCOC)c1nc(-c2ccc(Cl)cc2)nc2ccccc12	HCMV inh inconclusive, HCV inhibitor inconclusive, FMDV inh inconclusive (no result: MARV entry inh, LASV entry inh)
O=C(NCC1Cc2cc(-c3cncnc3)cc(Cl)c2O1)c1cccc(Cn2cccn2)c1 (centres undefined)	none (no result: HCMV inh, MARV entry inh, HCV inhibitor, Giardia FBPA inh, LASV entry inh)
Cc1ccc(SCC(=O)Nc2ccccc2C(=O)N2CCOCC2)cc1	HCMV inh -71, MARV entry inh inconclusive
CCCC[C@]12Cc3cc(C#N)ccc3[C@H](O1)c1c(c3ccccc3oc1=O)O2	none (no result: HCMV inh, HCV inhibitor, FMDV inh, Giardia FBPA inh, LASV entry inh)
CCn1c(C)cc(C(=O)COC(=O)c2ccccc2[N+](=O)[O-])c1C	MARV entry inh inconclusive, FMDV inh 5.6µM, LASV entry inh 0.32µM (no result: HCMV inh, Giardia FBPA inh)
O=C(Nc1cccc(S(=O)(=O)Nc2ccc(Cl)cc2)c1)c1ccc(Cl)nc1	HCMV inh -95, MARV entry inh inconclusive, HCV inhibitor 1.6µM, LASV entry inh inconclusive
O=C(/C=C/c1ccc(/C=C/C(=O)Nc2ccc(C3=NCCN3)cc2)cc1)Nc1ccc(C2=NCCN2)cc1	none (no result: HCMV inh, MARV entry inh, HCV inhibitor, FMDV inh, LASV entry inh)
COc1ccc(COCC(O)CN2CCN(S(=O)(=O)c3c(F)cccc3F)CC2)cc1OC (centres undefined)	HCV inhibitor 35.5µM (no result: Giardia FBPA inh)
Nc1ccc(N2CCCCC2)c2nonc12	HCMV inh -67.3, Giardia FBPA inh 1.99µM (no result: MARV entry inh, LASV entry inh)
OC(COc1ccc(CNCCc2ccc(C(F)(F)F)cc2)cc1)CN1CCCCC1 (centres undefined)	HCMV inh -80.1, MARV entry inh inconclusive, HCV inhibitor 5.01µM, LASV entry inh inconclusive
O=C(CCN1C(=O)C2CCCCC2C1=O)Nc1nc2ccc(F)cc2s1 (centres undefined)	MARV entry inh inconclusive, LASV entry inh 11µM (no result: Giardia FBPA inh)
Cc1nn(C)c2c1c(C(F)(F)F)cc(=O)n2CC(=O)N1CCN(c2ccccc2F)CC1	none (no result: MARV entry inh, HCV inhibitor, Giardia FBPA inh)
COc1ccccc1N1CCN(CC(O)COc2ccc(C)cc2C(C)(C)C)CC1 (centres undefined)	HCMV inh -67, MARV entry inh inconclusive (no result: HCV inhibitor, Giardia FBPA inh)
